Screening data: PubChem, National Center for Advancing Translational Sciences (NCATS)
Compounds with a hit are over-represented: about 18% of the library has one in this group of screens.
DT40 TDP1 no CPT: qHTS for Inhibitors of human tyrosyl-DNA phosphodiesterase 1 (TDP1): qHTS in cells in absence of CPT. 15% of 420,000 active. AID 686978, 2013. Potency, µM (highest dose often 46.2 µM), for the others: at the highest dose activity change, negative = growth inhibition, actives largely listed as inhibitors. DT40 Tdp1-/- hTDP1 cells, no CPT, ATP luminescence, 48 h; note: potency is the fitted concentration of half-maximal effect; nearly all actives have a fitted effect of over 55% in size
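A cellular qHTS used chicken DT40 cells lacking endogenous Tdp1 but carrying stably transfected human TDP1. Compounds were applied without camptothecin, and cell growth kinetics were judged by ATP-dependent luminescence after ≥48 hr.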
IL1B secr inh: inhibitors of inflammasome signaling (IL-1 beta secretion); THP-1 LPS/ATP IL-1B secretion, AlphaLISA, 16 h; active compounds read low; activity change, % at 57.5 µM; 4.7% of 360,000 active; in the data active = activity change below about -50%; inconclusive = mostly about -30% to -49%
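THP-1 cells pretreated 1 hr with compounds (up to 57.5 uM final), then stimulated with LPS (250 ng/mL final) plus ATP (1.25 mM final); secreted IL-1B measured by AlphaLISA after 16 hr, decreased signal indicating inhibition.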
LDHA inh: LDHA (human) enzyme inhibition. 0.15% of 480,000 active. purified LDHA, NADH/diaphorase-resazurin fluorescence; active compounds read low. P00338. activity change, % (values are at about 110 or 230 µM); in the data active = activity change below about -30%; inconclusive = mostly about -25% to -30%;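 note: plate controls were DMSO wells for no effect and wells without enzyme for full effect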
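Resorufin fluorescence (ex540/em590), read at 0 and 20 min after diaphorase/resazurin addition, reports the NADH left after a 5 min room-temperature reaction of 2 nM human LDH5 with 0.06 mM NADH and 0.2 mM pyruvate.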
VP16 counter: counter-screen for ROR gamma inhibitors: Gal4-VP16 reporter; Potency, µM (highest dose often 53.6 µM), inactives show at the highest dose activity, negative = inhibition, hits mostly inhibitors; Drosophila S2 Gal4-VP16 UAS-luciferase, luminescence, 20 h; 3.5% of 310,000 active;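 note: Gal4-VP16 expression switched on by copper sulfate through the metallothionein promoter; potency is the fitted concentration of half-maximal effect; nearly all actives have a fitted effect of over 50% in size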
RORgamma inh: ROR gamma (mouse) transcription inhibition | Potency, µM (highest dose often 53.6 µM), for inactives: top-dose activity change, negative = inhibition, usual class: inhibitors | AID 2551 | P51450 | 5.4% of 310,000 active | Drosophila S2 Gal4-RORgamma UAS-luciferase reporter, 20 h; note: potency is the fitted concentration of half-maximal effect; nearly all actives have a fitted effect of over 60% in size
Target sequence (P51450 whole entry, looked up, the tested form may be a part): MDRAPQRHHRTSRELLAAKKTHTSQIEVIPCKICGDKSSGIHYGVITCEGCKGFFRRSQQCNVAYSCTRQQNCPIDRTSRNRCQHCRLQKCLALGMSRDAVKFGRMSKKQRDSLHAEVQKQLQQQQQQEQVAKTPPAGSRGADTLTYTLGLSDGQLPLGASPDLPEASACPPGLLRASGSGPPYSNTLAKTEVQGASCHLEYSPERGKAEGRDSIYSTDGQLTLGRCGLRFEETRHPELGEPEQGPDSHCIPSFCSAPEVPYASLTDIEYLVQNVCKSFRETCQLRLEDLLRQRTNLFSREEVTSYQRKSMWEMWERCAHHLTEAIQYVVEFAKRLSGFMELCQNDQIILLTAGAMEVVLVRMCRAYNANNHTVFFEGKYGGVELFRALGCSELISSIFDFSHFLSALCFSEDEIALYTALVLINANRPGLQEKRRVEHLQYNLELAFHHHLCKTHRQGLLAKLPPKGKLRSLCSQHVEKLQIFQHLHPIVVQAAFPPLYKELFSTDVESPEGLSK
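Luciferase reporter read in Schneider cells carrying Gal4-RORγ (mouse) and UAS-Photinus luciferase; cells given compound 1 h before 700 uM copper sulfate induction, then incubated 20 h at ambient temperature.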
TDP1 cell CPT: DT40-hTDP1 cell growth loss with CPT; AID 686979; 12% of 420,000 active; chicken DT40 Tdp1-/-;hTDP1 cells + 20 nM CPT, ATP luminescence, 48 h; Potency, µM (series often up to 46.2 µM), for inactives: top-dose activity change, negative = growth inhibition, usual class: inhibitors; note: potency is the fitted concentration of half-maximal effect; nearly all actives have a fitted effect of over 55% in size
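Cell growth measured by CellTiter-Glo luminescence after a minimum 48 h, 37 C compound exposure with 20 nM CPT in Tdp1-knockout DT40 cells stably expressing hTDP1, seeded 400/well; qHTS titration format.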
An asterisk follows results filed as active; i = inactive; ? = inconclusive; / = no result given; [ ] = remark or other dose. Unless noted, calls come from the whole dose curve; as a rule, active = well fitted curve in the direction sought with a large enough effect; inconclusive = small, poorly fitted or top-dose-only effect, or another doubt; inactive = no such curve, though single readings can be large; an effect the other way counts as inactive or inconclusive. Unless noted, % is set by controls: 0 for no effect and ±100 for the full control effect.

SMILES	DT40 TDP1 no CPT	IL1B secr inh	LDHA inh	VP16 counter	RORgamma inh	TDP1 cell CPT
CCCc1nnc(NC(=O)CCC(=O)N2CCC(Cc3ccccc3)CC2)s1	20.6µM*	17.3	-0.5	3.7%	-20.5%	25.9µM*
C=CCn1c(SCC(=O)c2[nH]c(C)c(C(C)=O)c2C)nnc1-c1ccncc1	25.9µM*	15.4	2.4	7.4%	11.1%	?
Cc1cc(C)nc(NC(c2ccsc2)c2cc(C)sc2NC(=O)c2ccco2)n1 (stereo not drawn)	/	/	7.9	/	/	/
O=C(N/N=C/c1cccs1)c1ccc2ncccc2c1	-1.5%	-21.5	-3.0	?	11.2µM*	1.3%
Cc1ccc(Oc2cc(NC(=O)CCCn3nc([N+](=O)[O-])c(Cl)c3C)cc([N+](=O)[O-])c2)cc1	23.1µM*	37.9	-3.7	-11.5%	?	20.6µM*
Cc1c(C(=O)Nc2ccccn2)oc2c(Cl)cccc12	?	11.5	-9.2	/	/	-26.5%
COc1ccccc1-c1nccc(NCc2cccc(C)c2)n1	10.3µM*	/	/	?	10.9%	16.4µM*
Cn1c2c(c(=O)[nH]c1=O)C(c1ccc(O)cc1)C1=C(N2)c2ccccc2C1=O (stereo not drawn)	23.1µM*	?	1.3	-17.1%	-43.9%	10.3µM*
CCc1cccc2c(C(=O)COC(=O)[C@@H]3CC(O)CN3S(=O)(=O)c3ccccc3[N+](=O)[O-])c[nH]c12 (stereo partly drawn)	20.6µM*	-76.4*	-0.9	/	/	23.1µM*
O=C(NCc1cccnc1)c1cc(-c2cccs2)on1	?	67.0	-8.0	-6.5%	15.2%	13µM*
CN(C)CCCn1c(SCC(=O)N2c3ccccc3Sc3ccccc32)nc2ccccc2c1=O	23.1µM*	-102.0*	1.6	?	-114.4%	?
COc1cc(C(=O)Nc2nnc(C)s2)cc(OC)c1OC	-2.4%	-6.6	-5.2	5.9%	7.08µM*	10.4%
COc1ccccc1CNC(=S)Nc1cc(C)ccc1C	?	-23.9	-5.6	?	3.16µM*	-27.4%
CCn1c(/C=C/c2ccccc2F)nc2ccccc2c1=O	?	-14.0	-8.4	?	2.3%	?
CC(C)(C)OC(=O)NCc1ccc(NC(=O)c2nc[nH]c2C(=O)N[C@@H](Cc2ccccc2)C(=O)OC(C)(C)C)cc1	11.6µM*	?	1.4	11.2µM*	7.08µM*	14.6µM*
COC(=O)c1c(NC(NC(=O)C(C)(C)C)C(Cl)(Cl)Cl)sc2c1CCC2 (stereo not drawn)	?	43.7	1.7	-20.4%	?	?
CCCC12CN(C(=O)c3ccccc3)CC(C)(CN(C(=O)c3ccccc3)C1)C2=O	/	/	-2.5	/	/	/
Cc1nnsc1C(=O)N1CCCC(Nc2ccc(C(C)C)cc2)C1 (stereo not drawn)	-12.9%	50.5	0.0	-5.5%	14.2%	-27.7%
CC(C)OCCCNC(=O)c1cc(C2CC2)nc2ccccc12	/	/	-7.5	/	/	/
Clc1cc(Cl)c(N/N=C/C(Br)=C/c2ccccc2)c(Cl)c1	/	/	10.0	/	/	/
NS(=O)(=O)c1ccc(NC(=S)Nc2ccccc2)cc1	/	/	-1.2	/	/	/
COc1ccc(CN2CCCC(C(=O)c3ccc(Cl)cc3)C2)cc1Cn1cccn1 (stereo not drawn)	?	-91.6*	0.2	16.7%	?	?
O=C(CNCc1ccccc1)Nc1ccc(Oc2ccccc2)cc1	?	-57.8*	-2.0	-8.0%	33.4%	13.9%
O=C(COc1cccc2cccnc12)N/N=C/c1ccc(O)cc1	-29.0%	-20.1	-0.4	-3.1%	16.3%	?
O=C(NCCC1CCCCN1S(=O)(=O)c1ccccc1)C(=O)Nc1ccc(F)cc1F (stereo not drawn)	18.4µM*	?	-7.9	/	/	18.4µM*
SMILES	DT40 TDP1 no CPT	IL1B secr inh	LDHA inh	VP16 counter	RORgamma inh	TDP1 cell CPT
CSc1nc(NCCN(C)C)c2sc3nc(-c4ccco4)c4c(c3c2n1)CCC4	11.6µM*	-101.1*	-2.0	/	/	6.51µM*
Cc1cc(F)ccc1NC(=O)c1nc2ccccc2nc1N1CCOCC1	/	/	12.8	/	/	/
Cn1c(OCc2cccnc2)nc2c1c(=O)n(Cc1ccc(Br)cc1)c(=O)n2C	?	-52.5*	-4.4	?	3.55µM*	?
CC(C)c1ccc2sc3ccccc3c(=O)c2c1	/	/	5.1	/	/	/
O=C(CN1CCN(c2ccccc2F)CC1)NC(=O)NCC(F)(F)F	/	/	-12.5	/	/	/
CN(Cc1ccccc1)c1ccc2cc(S(=O)(=O)N3CCCCC3)ccc2n1	9.2µM*	/	1.3	/	/	10.3µM*
CC1(c2ccc(Cl)c(Cl)c2)NC(=S)N2C1NC(=S)N2c1ccccc1 (stereo not drawn)	?	-72.8*	-4.2	0.9%	?	-22.1%
Cc1ccc(CNC(=O)CCc2ncc(-c3c(F)cccc3F)o2)cc1	/	/	-1.8	/	/	/
O=C(Nc1ccon1)c1ccc(Cl)c(S(=O)(=O)N2CCCCC2)c1	23.1µM*	i	-1.1	2.24µM*	1.41µM*	?
O=Cc1ccc(-c2ccc(Br)cc2F)o1	/	/	2.1	/	/	/
Cc1csc(CCCCNC(=O)C2(c3ccc(Br)cc3)CC2)n1	/	/	6.1	/	/	/
CC1=NC(=O)C(N=Nc2cccc(C(=O)O)c2)N1c1ccccc1 (stereo not drawn)	-0.4%	13.3	?	8.91µM*	5.62µM*	4.3%
Cc1ccccc1-c1nnc2sc(NC(=O)c3ccccc3)nn12	/	/	3.6	/	/	/
COc1cccc(Oc2nc(C)nc3c2oc2ccccc23)c1	?	/	0.1	/	/	-20.7%
O=C(c1ccccc1)c1cc([N+](=O)[O-])ccc1N1CCCC1	-32.0%	-12.3	-12.5	5.3%	29.6%	-24.7%
O=C(c1cccc(S(=O)(=O)NCc2ccccc2)c1)N1CCN(c2ccccc2)CC1	5.17µM*	27.5	-1.0	/	/	6.51µM*
CCOc1cc(NC(=O)c2ccccc2C)c(OCC)cc1NC(=O)C1=Cc2ccccc2OC1	5.8µM*	0.0	-4.7	2.6%[0.365 µM]	7.9%	7.31µM*
CC(=O)c1ccc(N2CCN(c3nc4c(S(=O)(=O)c5ccc(C)c(C)c5)nnn4c4ccc(Cl)cc34)CC2)cc1	-0.2%	/	-14.0	/	/	0.1%
Cc1ccc(-c2cc(C(=O)Nc3ccc(S(=O)(=O)N4CC(C)OC(C)C4)cc3)[nH]n2)c(O)c1 (stereo not drawn)	?	-22.5	-5.3	?	-21.9%	16.4µM*
C=CCN(C(=O)CCC(=O)Nc1cc(C)on1)C(C(=O)NC1CCCC1)c1ccc(CC)cc1 (stereo not drawn)	14.6µM*	-9.2	-4.7	-7.4%	5.0%	?
Fc1ccc(Nc2nnc(C(F)(F)F)s2)cc1	-27.0%	-69.2*	-0.4	-5.7%	17.5%	-13.4%
CC(C)(C)OC(=O)NC(C)(C)C(=O)NCC(O)c1ccccc1 (stereo not drawn)	/	/	-7.8	/	/	/
